Compound activity as filed in PubChem BioAssay.
Rows were chosen to be rich in hits. Some 6.7% of all compounds tested hit in one or more screens of this group.
GDH-TPI counter = counter-screen for M. tuberculosis FBA inhibitors: GDH-TPI coupled enzymes. GDH-TPI coupled enzyme counterscreen, NADH absorbance. inhibition, % at 4.8 µM. actives 1.2% (n = 360,000). AID 588335; in the data active = inhibition above about 30%;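 also: 0% = DMSO wells and 100% = wells lacking the enzyme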
Anthrax LF inh2 = anthrax lethal factor protease inhibition | P15917 | multiplex microsphere protease cleavage assay, LF | inhibition, % at 10 µM | actives 0.12% (n = 360,000); also: plate controls were buffer without enzyme for full effect and enzyme alone for no effect
BoNT A protease = BoNT A light chain protease inhibition. actives 0.17% (n = 360,000). AID 588499. inhibition, % at 10 µM. multiplex microsphere protease substrate cleavage, flow cytometry; also: plate controls were buffer without enzyme for full effect and enzyme alone for no effect
BoNT F protease = inhibitors of Botulinum neurotoxin F light chain protease. Multiplex microsphere protease cleavage assay, flow cytometry. inhibition, % at 10 µM. actives 0.22% (n = 360,000). AID 588497; in the data active = inhibition above about 35%, passing the limit was not always enough; inconclusive = no clear call, values can overlap the other calls; also: plate controls were buffer without enzyme for full effect and enzyme alone for no effect
Bead autofluor = counter-screen for toxin protease inhibitors: compound fluorescence; compound autofluorescence counterscreen, microsphere flow cytometry; active compounds read high; fluorescence intensity (no concentration beside the values); actives 3.1% (n = 360,000); in the data active = fluorescence intensity above about 16000; inconclusive = no clear call, values can overlap the other calls
FBA Mtb inh = inhibitors of M. tuberculosis fructose-bisphosphate aldolase | inhibition, % at 1 µM | actives 2.3% (n = 360,000) | purified M. tuberculosis FBA, fluorescence read-out | P9WQA3; in the data active = inhibition above about 27%;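 also: 0% = vehicle and 100% = reference inhibitor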
Target sequence (P9WQA3 whole entry, looked up): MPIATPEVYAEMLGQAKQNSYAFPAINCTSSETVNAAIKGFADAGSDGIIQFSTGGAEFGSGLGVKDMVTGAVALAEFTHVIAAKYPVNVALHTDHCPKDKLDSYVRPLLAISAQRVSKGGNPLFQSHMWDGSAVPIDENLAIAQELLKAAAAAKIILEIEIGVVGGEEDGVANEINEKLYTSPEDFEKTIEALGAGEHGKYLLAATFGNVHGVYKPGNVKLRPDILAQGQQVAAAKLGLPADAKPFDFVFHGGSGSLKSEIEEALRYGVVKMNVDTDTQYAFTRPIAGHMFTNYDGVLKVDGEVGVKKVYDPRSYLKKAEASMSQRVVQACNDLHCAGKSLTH
* hit, by the source's call; ? = inconclusive; · = no result shown; + = active, no number. Rule as the data show it, unless noted: active = inhibition above about 30%; inconclusive = no clear call, values can overlap the other calls; inactive = below that.

SMILES	GDH-TPI counter	Anthrax LF inh2	BoNT A protease	BoNT F protease	Bead autofluor	FBA Mtb inh
CCOC(=O)c1[nH]c(=O)[nH]c1CSc1nc(C)cc(C)n1	-3.6	-1.7	-0.2	-3.3	4731	1.4
NC(=O)N=Nc1c(O)[nH]c2ccc([N+](=O)[O-])cc12	31.1*	-4.9	1.2	-0.8	4430	-3.1
Cc1cccc(N2CCN(S(=O)(=O)c3ccc4c(c3)CCN4C(=O)CCC(=O)O)CC2)c1C	-2.1	-1.7	-1.8	-1.1	24315*	-0.5
COc1ccc(N(C(=O)c2ccco2)S(=O)(=O)c2ccccc2)cc1	8.1	-3.6	1.1	0.0	11124	1.1
OCCN(CCO)c1ccc(C(c2ccccc2Cl)c2ccc(N(CCO)CCO)cc2Cl)c(Cl)c1	15.0	-5.0	-1.9	-4.0	10064	-1.5
CC(C)n1cc(C(=O)N(CC(=O)NC2CCCC2)Cc2ccccc2)cn1	8.1	1.0	-0.6	5.0	10443	-0.7
NC(=O)Cn1c(O)c(N=NC(=O)CNC(=O)/C=C/c2ccccc2)c2ccccc21	36.5*	-2.6	-2.3	-4.3	4478	1.9
COc1ccc(-c2cc(C(=O)N/N=C/c3sccc3C)c3ccccc3n2)c(OC)c1	34.3*	-3.2	1.1	-1.0	4126	-1.1
CC(C)(C)CN1CCN(Cc2c[nH]c3ccccc23)CC1CCO (stereo not drawn)	19.6	-3.1	?	?	5522	2.7
CCOC(=O)c1ccc(S(=O)(=O)Nc2cc(C(C)(C)C)no2)cc1	-12.4	-2.0	-1.6	-0.3	24179*	-3.5
Nc1[nH]c(N=NC(=O)c2ccc(F)cc2)c2ccccc12	32.9*	2.5	0.8	2.2	7161	-1.9
COc1cc(NC(=O)Cn2c(C)cc3ccccc3c2=O)cc(OC)c1OC	9.7	-1.9	0.6	-5.7	4177	1.6
COc1ccc(C(=O)/C=C/Nc2c(C)n(C)n(-c3ccccc3)c2=O)cc1OC	35.0*	-0.4	-0.5	-0.1	2558	-1.5
CCOc1ccc(N(CC(=O)NCC2CCCO2)C(=O)CCC(=O)Nc2nccs2)cc1 (stereo not drawn)	1.3	0.6	0.6	2.0	2451	2.9
CCc1cc(=O)oc2c(C)c(OC(C)C(=O)NC3CC(C)(C)NC(C)(C)C3)ccc12 (stereo not drawn)	12.2	0.2	0.4	6.9	5115	26.9
Cc1cccc(C)c1NC(=O)CN(C)C(=O)[C@H](C)NC(=O)c1ccco1	3.5	-6.5	-1.0	-9.1	3049	3.4
O=C(CNCc1ccccn1)Nc1cc(S(=O)(=O)N2CCCCC2)ccc1Cl	-0.3	-1.0	-2.6	-3.8	4461	2.9
O=C(Nc1ccc(CN2CCOCC2)cc1)c1ccc(-c2cccc(Cl)c2)o1	17.0	-1.0	0.2	0.0	20353*	-0.6
Cc1cc(-c2ccco2)n(-c2ccccc2)n1	0.5	-0.3	2.1	-14.3	3845	2.9
Cc1cc(=O)n2nc(N3CCC(C(=O)Nc4cccc(Cl)c4C)CC3)sc2n1	-8.3	-4.6	0.3	2.2	6156	-2.8
O=C(c1ccco1)c1cn(CC(=O)N2CCCCCC2)c2ccccc12	37.8*	-2.0	-0.1	-0.6	4615	-2.9
O=C(O)c1ccc(N/N=C/c2cn(Cc3ccccc3F)c3ccccc23)cc1	42.0*	0.1	0.4	-0.3	4034	11.1
CCN1CCN(Cc2ccc(OCc3ccccc3)cc2)CC1	5.6	-7.1	4.4	3.3	20089*	2.5
O=C(COc1ccc2c3c(c(=O)oc2c1)CCC3)NCC1CCC(C(=O)O)CC1 (stereo not drawn)	14.7	1.1	-0.2	3.8	6002	16.2
COc1ccc(OC)c(C(=O)CCCCC(=O)c2cc(OC)ccc2OC)c1	15.0	-11.0	-0.5	-12.8	4217	-1.2
SMILES	GDH-TPI counter	Anthrax LF inh2	BoNT A protease	BoNT F protease	Bead autofluor	FBA Mtb inh
CCOC(=O)Cc1csc(NC(=O)CSc2nc3sc(C(=O)O)c(C)c3c(=O)[nH]2)n1	13.7	1.0	?	-3.0	22793*	0.7
COc1cccc(CN(CC2CCCO2)S(=O)(=O)c2ccc(S(=O)(=O)N(C)C)cc2)c1 (stereo not drawn)	2.8	-2.3	2.5	1.2	22709*	2.3
CC1(C)CC(=O)C2=C(C1)NC(SCC(N)=O)=C(C#N)C21CCCCC1	15.8	-1.8	-0.7	-17.0	2316	2.4
N=c1c(C(=O)NC2CCCCC2)cc2c(=O)n3ccccc3nc2n1CC1CCCO1 (stereo not drawn)	6.1	-2.5	-1.6	3.5	6433	+
COc1ccc(C)cc1S(=O)(=O)N(CC(=O)NCc1ccc(Cl)cc1)Cc1ccccc1	6.6	0.0	-0.7	-2.3	22998*	1.7
CCNc1nc(NC(C)C)nc(NS(=O)(=O)c2ccc(N)cc2)n1	-5.7	0.2	-1.6	-6.0	17274*	-0.4
CS(=O)(=O)Nc1ccc(C2=NN(C(=O)C3CCCCC3)C(c3cccs3)C2)cc1 (stereo not drawn)	11.5	-0.3	-0.1	6.5	10908	+
CCOc1cc2[nH]c(=S)n(C(C)C)c(=O)c2cc1OCC	29.1	-4.7	-0.2	-2.9	21566*	-1.4
COc1ccc(/C=C/C(=O)NC(=S)Nc2ccc(S(=O)(=O)Nc3cc(OC)ncn3)cc2)cc1	24.6	-7.9	-3.0	-11.0	5768	0.0
O=C(Nc1ccc(Cl)cc1Cl)c1ccc2c(=O)n3c(nc2c1)CCC3	-4.6	4.5	-1.2	-2.3	?	-1.3
Cc1cc(=O)oc2cc(NC(=O)C3CCCC3)ccc12	12.6	-2.4	-1.6	-6.1	4573	155.4*
Cn1c2ccc(Cl)cc2c2nc3ccccc3nc21	6.2	24.7	40.3*	17.8	4173	-0.3
Cc1ccc(SCCNC(=O)/C=C/c2ccc([N+](=O)[O-])cc2)cc1	9.8	1.0	0.0	-1.3	2329	-2.2
CCN(CC)C(=O)C(C)OC(=O)COc1ccc(Cl)cc1C (stereo not drawn)	9.7	-3.2	-1.2	-2.3	22121*	-0.3
O=C(Cn1c(=O)oc2ccccc21)Nc1ccc(Cl)cc1Cl	-6.0	2.9	-0.8	?	4423	2.8
CCc1nnc(NC(=O)CSc2nnc(C)n2-c2ccc(C)cc2)s1	1.3	-2.2	-0.5	1.5	2627	0.7
CC(C)Nc1nc(NC(C)C)nc(NS(=O)(=O)c2ccc(N)cc2)n1	3.5	3.9	2.2	16.7	?	-0.5
N#Cc1c(-c2ccccc2)cc(-c2ccc(O)cc2)nc1N	23.4	3.2	-2.2	-0.2	3133	17.3
COc1ccccc1NC(=O)CN1CCN(c2ccccn2)CC1	-13.6	-2.0	-1.3	-1.2	20530*	-6.3
COc1ccc(CNC(=O)CN(Cc2ccc(Cl)cc2)S(=O)(=O)c2ccccc2)cc1	10.5	-0.6	-4.4	-6.3	24986*	-0.5
CCN(CC)c1ccc(NC(=O)c2ccc(Br)o2)c(C)c1	-6.2	-2.6	-0.9	-2.7	20876*	-0.5
COc1ccccc1-c1nnc(SC(C(=O)c2c[nH]c3ccccc23)c2ccccc2)n1C (stereo not drawn)	7.0	0.1	-1.3	-3.9	2566	1.6
Cc1ccc(OCC(=O)Nc2nnc(C3CCCO3)s2)c(Br)c1 (stereo not drawn)	2.2	0.6	-0.4	-4.1	3791	1.4
CCS(=O)(=O)Nc1ccc(C2=NN(C(=O)c3ccco3)C(c3ccc(Cl)o3)C2)cc1 (stereo not drawn)	50.0*	-0.4	-0.3	-7.6	2950	5.2
COc1ccc(N(C(=O)c2cccc([N+](=O)[O-])c2)S(=O)(=O)c2cccs2)cc1	-1.8	-5.5	-0.3	4.8	3437	0.8
O=C(c1ccco1)N1CCN(C(=S)Nc2ccc(Br)cc2Cl)CC1	3.1	0.5	-2.1	1.1	4717	-1.5
